Source: PubChem BioAssay (NCI)
Compounds without any hit were thinned out: in the full panel of roughly 83,000, 20% have a hit.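 Percent growth is the endpoint: 0 to 100 indicates growth inhibition (40 means 60% inhibition), 0 means no net growth, and negative values indicate cell death.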 A number with no mark means an inactive call. Activity calls are given as the source filed them. The calls were made as follows: active = growth percent below 10; inactive = the rest.

Tested on: NCI-H522 lung
Assay: NCI-60 one-dose screen, 48 h (100 = growth as untreated, 0 = no growth, -100 = all killed)
Conditions: 10 µM

Compound | growth
COc1ccc(-c2ccccc2)cc1C(=O)c1ccc(-c2ccccc2)cc1 | 42.7%
O=C1CC[C@@H](C(=O)N[C@H]2CSSC[C@@H](C(=O)N/C=C/c3ccc(O)cc3)NC(=O)[C@H](Cc3ccccc3)NC(=O)[C@@H]3CCCN3C(=O)[C@@H]3CCCN3C2=O)N1 | 87.4%
COc1ccc2nc(C)cc(Nc3ccc(Cl)cc3)c2c1 | 105%
CC(=O)OC1Oc2ccccc2-c2oc(=O)c(-c3cc(=O)oc4cc(O)ccc34)cc21 (stereo unspecified) | 69.6%
O=C(NCCc1nccs1)c1cnc2c(S)cccc2c1 | -65.7% (active)
COc1ccccc1Cn1cc2c(c1-c1ccccc1)CCc1cnoc1-2 | 42.1%
FC(F)(F)c1ccc(-c2cnc(Cl)nc2NC2CCCCCC2)cc1 | -6.08% (active)
C[C@]12CC[C@H]3[C@@H](CCC4=CC(=O)CC[C@@]43C)[C@@H]1CC[C@@H]2c1csc(N)n1 | 63.1%
COc1ccc(COC(=O)CC(C)C)cc1 | 79.1%
CCOC(=O)c1cc2c(n1Cc1ccccc1)-c1oncc1CC2 | 41.1%
CCCCCCCCCCCCCCCCCBr | 98.4%
CS(=O)(=O)Nc1ccc([N+](=O)[O-])cc1Oc1ccccc1 | 92.6%
Oc1ccccc1-c1nnc(Cn2c(Cc3cccc4ccccc34)nc3ccccc32)o1 | 92.2%
O=NN(CC(=O)N/N=C/C=C\c1ccccc1)CC(=O)N/N=C/C=C/c1ccccc1 | 95.5%
O=C(OCc1ncc(-c2ccc(C(F)(F)F)cc2)c(NC2CCCCCC2)n1)c1c(F)c(F)c(F)c(F)c1F | 38.4%
Cc1cc(O)c(C2=NN(c3ccc(S(N)(=O)=O)cc3)C(c3ccc(N(C)C)cc3)C2)c(C)c1Cl (stereo unspecified) | 39.7%
C=CCNC(=S)NN | 91.6%
O=C(Nc1ccc(OS(=O)(=O)Cc2ccccc2)cc1)C12CC3CC(CC(C3)C1)C2 | 81.6%
Cc1cc(C(C)(C)CC(C)(C)C)ccc1OCCOCC[N+](C)(C)Cc1ccccc1 | -50.1% (active)

Compound | growth
Oc1cc(O)c(Br)cc1Br | 88.8%
C/C(=N/NC(=O)c1sc(=S)n(C)c1N)c1cc2cc(Cl)ccc2o1 | 88.6%
CCOC(=O)CSC(=S)SCC(=O)OCC | 67.7%
Cc1c(C(=O)N[C@H](CO)Cc2ccccc2)[nH]c2ccc(Cl)cc2c1=O | 83.8%
Cc1ccc2c(c1)-c1cc(C)nn1-c1ccc(C#N)cc1O2 | 15.2%
CCOC(=O)c1cc(-c2ccccc2)nc(N)n1 | 95.5%
COc1cccc2c1O/C(=C\c1ccc([N+](=O)[O-])s1)C2=O | -65% (active)
CCN(CC)CC(O)CNc1ccnc2cc(Cl)c(Cl)cc12 (stereo unspecified) | 94.1%
N#C/C(=C\N1C(=O)/C(=C/c2cccc([N+](=O)[O-])c2)SC1=S)c1nc2ccccc2s1 | 57.8%
COc1cc(/C=C/C(=O)c2cc(-c3ccccc3)ccc2O)cc(OC)c1OC | 54.9%
Cc1cccc2c(Nc3ccc(NS(C)(=O)=O)cc3)c3ccc([N+](=O)[O-])cc3nc12 | -68.3% (active)
COc1ccc(/C=C2\SC(=S)N(CCCN3CCOCC3)C2=O)c(OC)c1 | 79.7%
Oc1ccc(/C=N\Nc2ccccn2)c(O)c1 | 23.7%
O=C(NCCCl)c1cc(Cl)cc(Cl)c1 | 92.8%
O=S(=O)(NCCO)c1ccc(OCCOc2ccc(S(=O)(=O)NCCO)cc2)cc1 | 91.7%
CCCCCCCCCCCCc1ccc(C(=O)/C=C/C(=O)O)cc1 | -24.2% (active)
CCOC(=O)/C(C#N)=C(/C)C1CC1 | 110%
O=C1CC(c2cccc(-c3cccnc3)c2)=Nc2ccc(Br)cc2N1 | 22.5%
COc1cc(NS(C)(=O)=O)ccc1Nc1c2ccc(Cl)cc2nc2c(OC)cccc12 | -6.02% (active)

Tested on: A549/ATCC NSCLC
Assay: as above
Conditions: 10 µM

Compound | growth
COc1ccc(-c2ccccc2)cc1C(=O)c1ccc(-c2ccccc2)cc1 | 63.7%
O=C1CC[C@@H](C(=O)N[C@H]2CSSC[C@@H](C(=O)N/C=C/c3ccc(O)cc3)NC(=O)[C@H](Cc3ccccc3)NC(=O)[C@@H]3CCCN3C(=O)[C@@H]3CCCN3C2=O)N1 | 85.2%
COc1ccc2nc(C)cc(Nc3ccc(Cl)cc3)c2c1 | 92.2%
CC(=O)OC1Oc2ccccc2-c2oc(=O)c(-c3cc(=O)oc4cc(O)ccc34)cc21 (stereo unspecified) | 84.3%
O=C(NCCc1nccs1)c1cnc2c(S)cccc2c1 | 12.6%
COc1ccccc1Cn1cc2c(c1-c1ccccc1)CCc1cnoc1-2 | 46.6%
FC(F)(F)c1ccc(-c2cnc(Cl)nc2NC2CCCCCC2)cc1 | 17.4%
C[C@]12CC[C@H]3[C@@H](CCC4=CC(=O)CC[C@@]43C)[C@@H]1CC[C@@H]2c1csc(N)n1 | 60.7%
COc1ccc(COC(=O)CC(C)C)cc1 | 89.5%
CCOC(=O)c1cc2c(n1Cc1ccccc1)-c1oncc1CC2 | 89.1%
CCCCCCCCCCCCCCCCCBr | 108%
CS(=O)(=O)Nc1ccc([N+](=O)[O-])cc1Oc1ccccc1 | 89.3%
Oc1ccccc1-c1nnc(Cn2c(Cc3cccc4ccccc34)nc3ccccc32)o1 | 100%
O=NN(CC(=O)N/N=C/C=C\c1ccccc1)CC(=O)N/N=C/C=C/c1ccccc1 | 97.3%
O=C(OCc1ncc(-c2ccc(C(F)(F)F)cc2)c(NC2CCCCCC2)n1)c1c(F)c(F)c(F)c(F)c1F | 48.9%
Cc1cc(O)c(C2=NN(c3ccc(S(N)(=O)=O)cc3)C(c3ccc(N(C)C)cc3)C2)c(C)c1Cl (stereo unspecified) | 40.8%
C=CCNC(=S)NN | 69.6%
O=C(Nc1ccc(OS(=O)(=O)Cc2ccccc2)cc1)C12CC3CC(CC(C3)C1)C2 | 78.5%
Cc1cc(C(C)(C)CC(C)(C)C)ccc1OCCOCC[N+](C)(C)Cc1ccccc1 | 36.7%

Compound | growth
Oc1cc(O)c(Br)cc1Br | 98.9%
C/C(=N/NC(=O)c1sc(=S)n(C)c1N)c1cc2cc(Cl)ccc2o1 | 8.04% (active)
CCOC(=O)CSC(=S)SCC(=O)OCC | 99%
Cc1c(C(=O)N[C@H](CO)Cc2ccccc2)[nH]c2ccc(Cl)cc2c1=O | 87.1%
Cc1ccc2c(c1)-c1cc(C)nn1-c1ccc(C#N)cc1O2 | 51.6%
CCOC(=O)c1cc(-c2ccccc2)nc(N)n1 | 102%
COc1cccc2c1O/C(=C\c1ccc([N+](=O)[O-])s1)C2=O | 78.5%
CCN(CC)CC(O)CNc1ccnc2cc(Cl)c(Cl)cc12 (stereo unspecified) | 101%
N#C/C(=C\N1C(=O)/C(=C/c2cccc([N+](=O)[O-])c2)SC1=S)c1nc2ccccc2s1 | 70%
COc1cc(/C=C/C(=O)c2cc(-c3ccccc3)ccc2O)cc(OC)c1OC | 85%
Cc1cccc2c(Nc3ccc(NS(C)(=O)=O)cc3)c3ccc([N+](=O)[O-])cc3nc12 | 1.51% (active)
COc1ccc(/C=C2\SC(=S)N(CCCN3CCOCC3)C2=O)c(OC)c1 | 102%
Oc1ccc(/C=N\Nc2ccccn2)c(O)c1 | 26.6%
O=C(NCCCl)c1cc(Cl)cc(Cl)c1 | 90.7%
O=S(=O)(NCCO)c1ccc(OCCOc2ccc(S(=O)(=O)NCCO)cc2)cc1 | 95%
CCCCCCCCCCCCc1ccc(C(=O)/C=C/C(=O)O)cc1 | 78.4%
CCOC(=O)/C(C#N)=C(/C)C1CC1 | 99.7%
O=C1CC(c2cccc(-c3cccnc3)c2)=Nc2ccc(Br)cc2N1 | 38.1%
COc1cc(NS(C)(=O)=O)ccc1Nc1c2ccc(Cl)cc2nc2c(OC)cccc12 | -7.09% (active)
